The source of these data is the OligoGym collection.
Also: reference of the scale not given here.

The target in the first assay is CA4. As to the kind of experiment: pooled miR-30 sensor sort-seq; sequence = guide strand. As to conditions: shRNA.
Take TCGTAGTACAGCTTCTGAGAGA: the sensor-assay potency score (higher = more potent) is -0.918.

As to TTGCTTCTTATCGTAGCCAGAG, the sensor-assay potency score (higher = more potent) was -0.919.

On to TTCTCTGTGAAGCTGAATGGGC, for which the sensor-assay potency score (higher = more potent) was -0.889.

Turning to TTGTTCTCCAGCAACATCATCA, the sensor-assay potency score (higher = more potent) was -1.13.

As to TTGTCCACCTTTGCCTTGGTGG, the sensor-assay potency score (higher = more potent) was -0.751.

TTGTCGTAGTACAGCTTCTGAG came in with a sensor-assay potency score (higher = more potent) of -1.18.

TTCCTTGTCGTAGTACAGCTTC registered a sensor-assay potency score (higher = more potent) of -0.302.

Regarding TTGGACAGTCCACGTTTGCTTC, the sensor-assay potency score (higher = more potent) was -0.84.

The sequence TTTGCTTCTTATCGTAGCCAGA registered a sensor-assay potency score (higher = more potent) of -0.836.

Sequence TTATATGGCAAGTCGGACCAGT yielded a sensor-assay potency score (higher = more potent) of 0.112.

In the case of TTTCTCATGTACTATGTGCATC, the sensor-assay potency score (higher = more potent) is -0.994.

Take TCGTAGTGCTCATCTCAGGTTT: the sensor-assay potency score (higher = more potent) was -0.761.

Take TCACTGTCTGTTCCTTGTCGTA: the sensor-assay potency score (higher = more potent) was -1.4.

TTGAACCTCGTAGCACCAGTGT returned a sensor-assay potency score (higher = more potent) of -1.16.

TTGACTGGCACCAAGCAGGGGT came in with a sensor-assay potency score (higher = more potent) of -0.145.

ATGTACTATGTGCATCTCCATG gave a sensor-assay potency score (higher = more potent) of -2.

The sequence TTCTCATCGCAGGTCGGTGTGG had a sensor-assay potency score (higher = more potent) of -1.28.

For the sequence AATTTCGTCTTCAGGGTCCTGG, the sensor-assay potency score (higher = more potent) was 0.0795.

As to TTATTTTGGACAGTCCACGTTT, the sensor-assay potency score (higher = more potent) is -0.237.

A further assay deals with CA8. The description is as above. As to conditions: shRNA.
With AAAAGCTTTGAAATTAACCGTG, the sensor-assay potency score (higher = more potent) is -0.175.

In the case of TTCATATTAATAACAACTCTGG, the sensor-assay potency score (higher = more potent) is -0.115.

TGCAACTATGAATCCTAGCAGC had a sensor-assay potency score (higher = more potent) of -0.939.

TAACCTGAATGGTATGTCCATC came in with a sensor-assay potency score (higher = more potent) of -1.33.

TAGATGAAGACAAACAACGCAG had a sensor-assay potency score (higher = more potent) of 0.00396.

In turn, AAATTCTTCTATCTGTAGCTGG came in with a sensor-assay potency score (higher = more potent) of 0.0203.

The sequence TTCGAAATTCTTCTATCTGTAG showed a sensor-assay potency score (higher = more potent) of -0.338.

In turn, AAAGCTTTGAAATTAACCGTGT gave a sensor-assay potency score (higher = more potent) of 0.986.

Take AATTCTTCTATCTGTAGCTGGG: the sensor-assay potency score (higher = more potent) was -0.112.

As to TATCTGAACAAACAGAGCAATG, the sensor-assay potency score (higher = more potent) is -1.69.

Take TTGACTTCAGGATAACCTGAAT: the sensor-assay potency score (higher = more potent) is -1.18.

As to TTTCTTTGGAATATACAGCCAT, the sensor-assay potency score (higher = more potent) was found to be 0.203.

For TTGGTGACTTCACAGTCTCGGC, the sensor-assay potency score (higher = more potent) was -0.936.

In turn, ATTAGCATCAGGAAACACCAGA came in with a sensor-assay potency score (higher = more potent) of -0.642.

In turn, TTTGACTTCAGGATAACCTGAA registered a sensor-assay potency score (higher = more potent) of 0.794.

Turning to TAACACATGATATATATTCATA, the sensor-assay potency score (higher = more potent) was -0.982.

In turn, TTAACATGTGTCCTCAGCCTTC yielded a sensor-assay potency score (higher = more potent) of -1.15.

TTAGGTTAATAGGAGACTGGTA registered a sensor-assay potency score (higher = more potent) of -0.274.

On to TTCTTTGGAATATACAGCCATT, for which the sensor-assay potency score (higher = more potent) was -0.749.

Sequence TATCGGAATAATATCCAGGTGA came in with a sensor-assay potency score (higher = more potent) of -0.367.

On to TTTGAGGATAAACTGAAGGTGC, for which the sensor-assay potency score (higher = more potent) was -0.117.
